Inconclusive results are not listed. Where a call stands in place of a potency, no number is given. The source made the active and inactive calls. Calls come from the whole dose curve; as a rule, active = well fitted inhibition curve with a large enough effect; inconclusive = small, poorly fitted or top-dose-only effect; inactive = no such curve, though single readings can be large or run the other way.

Rap guanine nucleotide exchange factor 3 (Homo sapiens), sequence (O95398 whole entry, looked up): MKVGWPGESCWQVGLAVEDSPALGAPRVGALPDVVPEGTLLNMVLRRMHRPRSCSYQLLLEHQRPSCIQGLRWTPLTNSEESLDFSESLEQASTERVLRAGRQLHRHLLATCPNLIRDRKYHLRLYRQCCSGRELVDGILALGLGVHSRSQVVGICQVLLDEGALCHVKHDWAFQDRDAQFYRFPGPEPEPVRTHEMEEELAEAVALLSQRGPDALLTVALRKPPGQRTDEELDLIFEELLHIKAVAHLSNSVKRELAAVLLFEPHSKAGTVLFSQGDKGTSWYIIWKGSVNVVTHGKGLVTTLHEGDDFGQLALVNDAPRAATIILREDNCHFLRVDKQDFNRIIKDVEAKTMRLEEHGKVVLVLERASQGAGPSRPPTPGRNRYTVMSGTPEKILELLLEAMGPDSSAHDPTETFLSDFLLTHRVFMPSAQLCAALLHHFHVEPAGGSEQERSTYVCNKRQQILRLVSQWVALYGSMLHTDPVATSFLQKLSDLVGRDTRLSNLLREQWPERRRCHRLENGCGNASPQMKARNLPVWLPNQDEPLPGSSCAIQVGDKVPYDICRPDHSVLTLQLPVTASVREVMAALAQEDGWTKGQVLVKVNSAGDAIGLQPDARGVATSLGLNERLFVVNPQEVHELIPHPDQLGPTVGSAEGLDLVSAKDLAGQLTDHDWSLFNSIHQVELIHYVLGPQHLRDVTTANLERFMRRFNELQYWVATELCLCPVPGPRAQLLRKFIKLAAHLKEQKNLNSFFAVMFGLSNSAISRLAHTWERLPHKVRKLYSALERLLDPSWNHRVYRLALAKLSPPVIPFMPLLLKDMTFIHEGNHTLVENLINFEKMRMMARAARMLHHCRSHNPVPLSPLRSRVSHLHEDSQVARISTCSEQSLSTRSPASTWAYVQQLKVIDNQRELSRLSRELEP

The target of one assay is Rap guanine nucleotide exchange factor 4 (Homo sapiens) (UniProt Q8WZA2). As to the kind of experiment: Confirmatory qHTS for antagonist of cAMP-regulated guanine nucleotide exchange factor 4 (EPAC2) (AID 1645885). Note: nearly all actives have a fitted effect of over 25% in size. Note: potency is the fitted concentration of half-maximal effect. The conditions noted are these: EPAC2 Rap1B-BODIPY-GDP exchange fluorescence, biochemical; series mostly up to 12.7 µM.
Rap guanine nucleotide exchange factor 4 (Homo sapiens), sequence (Q8WZA2 whole entry, looked up): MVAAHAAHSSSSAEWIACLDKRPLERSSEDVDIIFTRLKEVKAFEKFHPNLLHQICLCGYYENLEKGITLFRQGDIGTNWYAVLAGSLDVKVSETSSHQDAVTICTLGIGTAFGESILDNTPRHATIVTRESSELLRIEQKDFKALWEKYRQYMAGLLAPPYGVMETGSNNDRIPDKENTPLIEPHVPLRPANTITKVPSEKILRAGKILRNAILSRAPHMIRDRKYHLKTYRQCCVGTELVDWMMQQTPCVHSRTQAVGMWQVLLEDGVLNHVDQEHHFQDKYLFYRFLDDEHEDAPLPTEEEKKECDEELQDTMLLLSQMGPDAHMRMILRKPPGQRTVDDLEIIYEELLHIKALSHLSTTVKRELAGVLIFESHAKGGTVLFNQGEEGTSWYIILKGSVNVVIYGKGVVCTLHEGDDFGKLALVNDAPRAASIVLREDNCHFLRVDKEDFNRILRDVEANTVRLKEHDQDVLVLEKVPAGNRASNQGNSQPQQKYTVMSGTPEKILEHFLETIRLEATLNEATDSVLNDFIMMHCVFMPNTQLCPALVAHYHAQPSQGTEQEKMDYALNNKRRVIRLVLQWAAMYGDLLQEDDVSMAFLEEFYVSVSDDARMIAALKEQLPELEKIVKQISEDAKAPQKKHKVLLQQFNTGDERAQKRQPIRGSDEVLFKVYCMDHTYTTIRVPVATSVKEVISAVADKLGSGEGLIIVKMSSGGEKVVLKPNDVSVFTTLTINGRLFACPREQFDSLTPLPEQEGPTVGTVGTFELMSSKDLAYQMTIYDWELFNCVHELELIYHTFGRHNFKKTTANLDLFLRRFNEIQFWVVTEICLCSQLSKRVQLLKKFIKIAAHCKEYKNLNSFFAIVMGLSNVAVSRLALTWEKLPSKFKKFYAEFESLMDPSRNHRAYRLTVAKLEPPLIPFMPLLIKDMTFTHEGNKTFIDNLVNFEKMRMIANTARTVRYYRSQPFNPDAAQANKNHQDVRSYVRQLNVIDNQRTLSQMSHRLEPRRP
As for `Cc1cc(OCCCSc2nc(-c3ccc(C(C)(C)C)cc3)nc3cc(=O)[nH]n23)ccc1Cl`, the outcome is “inactive [at 12.7 µM]”. With `O=C(Nc1cccc(Cl)c1)c1c(NC(=O)C(F)(F)F)sc2c1CCCC2`, the Potency entry was “inactive”. `COc1ccc(CCNC(=O)Cn2nc(C)c3c(C)n(-c4ccc(C)cc4)nc3c2=O)c(OC)c1`: the outcome is “inactive [at 12.7 µM]”. As to `Cc1cc(Cl)ccc1NC(=O)Cn1nc(C)c2c(C)n(-c3ccccc3)nc2c1=O`, the Potency result was “inactive”. On the same count and under the same terms, as for `Cc1ccc2c(c1)-c1c(c(C(=O)N3CCN(c4cc(C)ccc4C)CC3)nn1C)CS2`, the figure is 3.79 µM (active). Take `Oc1c(C(c2ccccc2)N2CCN(c3cccc(Cl)c3)CC2)sc2nc(-c3ccco3)nn12` (configuration not stated): the outcome was “inactive [at 12.7 µM]”. With `Oc1cccc(C(Nc2ccccn2)c2ccc3cccnc3c2O)c1Cl` (configuration not stated), the Potency entry was “inactive”.

On to `CC(C)(C)c1ccc(-c2nc(SCCCOc3ccccc3)n3[nH]c(=O)cc3n2)cc1`, for which the Potency result is “inactive”. Still for that read-out and setting: next, `CCOC(=O)c1c(NC(=O)c2ccc(S(=O)(=O)N(C)C3CCCCC3)cc2)sc2c1CCN(C(C)C)C2`: 4.26 µM (active); `O=C(CSc1nc(-c2ccc(F)cc2)nc2c1Cc1ccccc1O2)Nc1cccc(C(=O)O)c1`: “inactive”; `Cc1cccc(OCCCSc2nc(-c3ccc(C(C)(C)C)cc3)nc3cc(=O)[nH]n23)c1C`: “inactive”. On the same count and under the same terms, next, `Cc1ccc(Cn2c(Cc3ccccc3)nc3ccccc32)cc1`: “inactive”.

The target of the next assay is Rap guanine nucleotide exchange factor 3 (Homo sapiens) (UniProt O95398). Kind of assay: Counterscreen qHTS for antagonist of cAMP-regulated guanine nucleotide exchange factor 3 (EPAC1) (AID 1645888).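 Note: fluorescence loss as bound BODIPY-GDP is released from Rap1B.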 The conditions noted are these: Rap1B-BODIPY-GDP nucleotide exchange, fluorescence; series mostly up to 154 µM. Put shortly:
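Rap1B-BODIPY-GDP 250 nM + GDP 50 uM; cpds 7-pt, final 9.74 nM–152 uM (activator mode) or from 7.32 nM upwards (inhibitor mode); RT; FI 480/540 nm at 5 and 30 min, then ± cAMP, reread.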
On the technique in general: A counterscreen serves to expose hits that act by an unwanted route or on another target.
Regarding `Cc1cc(OCCCSc2nc(-c3ccc(C(C)(C)C)cc3)nc3cc(=O)[nH]n23)ccc1Cl`, the Potency entry was “inactive”. Regarding `O=C(Nc1cccc(Cl)c1)c1c(NC(=O)C(F)(F)F)sc2c1CCCC2`, the Potency entry was “inactive”. On the same count and under the same terms, next, `COc1ccc(CCNC(=O)Cn2nc(C)c3c(C)n(-c4ccc(C)cc4)nc3c2=O)c(OC)c1`: “inactive”. With `Cc1cc(Cl)ccc1NC(=O)Cn1nc(C)c2c(C)n(-c3ccccc3)nc2c1=O`, the Potency entry is “inactive”. On the same count and under the same terms, next, `Cc1ccc2c(c1)-c1c(c(C(=O)N3CCN(c4cc(C)ccc4C)CC3)nn1C)CS2`: “inactive”; `Oc1cccc(C(Nc2ccccn2)c2ccc3cccnc3c2O)c1Cl` (configuration not stated): “inactive”; `CC(C)(C)c1ccc(-c2nc(SCCCOc3ccccc3)n3[nH]c(=O)cc3n2)cc1`: “inactive”. On the same count and under the same terms, as for `O=C(CSc1nc(-c2ccc(F)cc2)nc2c1Cc1ccccc1O2)Nc1cccc(C(=O)O)c1`, the entry is “inactive”; as for `Cc1cccc(OCCCSc2nc(-c3ccc(C(C)(C)C)cc3)nc3cc(=O)[nH]n23)c1C`, “inactive”; as for `Cc1ccc(Cn2c(Cc3ccccc3)nc3ccccc32)cc1`, “inactive”.

The values are drawn from PubChem BioAssay (NCATS).
